Unmarked numbers belong to inactive results.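 How the source made its calls: active = AUC reduced over 20% with Padj below 0.05 in at least 2 of 3 replicates; inactive = otherwise.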
What follows are compounds tested on Roseburia intestinalis (assay: growth AUC relative to DMSO control (median of replicates) (fraction); higher = more growth (less inhibition), active = hit call of the paper). Details: 20 µM; 24 h.
How it was run: (§1)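 Each value is the median of three biological replicates, grown on separate days, of a gut bacterial monoculture incubated anaerobically at 37 °C in mGAM with 20 µM compound (1% DMSO). Cultures started at OD600 0.05 and were read at OD600 hourly for 24 h, with the minimum OD set to 0. Area under the growth curve was normalised to the plate median of solvent-only wells, or to row and column medians on the industrial chemical plate.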

SMILES | growth AUC
CC(C1CC1)C(O)(Cn1cncn1)c1ccc(Cl)cc1 (mixture of isomers) | 1.06
O=C(NC(=O)c1c(F)cccc1F)Nc1cc(Cl)c(OC(F)(F)C(F)C(F)(F)F)cc1Cl (stereo not drawn) | 1.02
O=C(O)COc1ccccc1 | 0.995
CN(C)C(=O)C(c1ccccc1)c1ccccc1 | 0.964
Fc1ccc(Oc2ccnc3cc(Cl)cc(Cl)c23)cc1 | 1.02
Oc1ccc(Cl)cc1Cc1cc(Cl)ccc1O | 0.64 (active)
C[n+]1ccc(-c2cc[n+](C)cc2)cc1.O.[Cl-].[Cl-] | 1
CCNc1nc(Cl)nc(NCC)n1 | 0.968
CCOP(=S)(NC(C)CC)Oc1cc(C)ccc1[N+](=O)[O-] (stereo not drawn) | 1.01
Cc1cc(Cl)ccc1N=CN(C)C | 1.02
COP(N)(=S)Oc1ccccc1C(=O)OC(C)C (stereo not drawn) | 1.07
CCOP(=S)(OCC)SCn1c(=O)oc2cc(Cl)ccc21 | 0.932
Nc1c(Cl)c(Cl)c(Cl)c(Cl)c1Cl | 0.986
ClC1C(Cl)C(Cl)C(Cl)C(Cl)C1Cl (mixture of isomers) | 1.02
Clc1ccc(Cl)cc1 | 1.01
Oc1c(Br)cc(Br)cc1Br | 1.08
CCOP(=S)(OCC)SCCS(=O)CC (stereo not drawn) | 0.965
COC(=O)c1ccccc1S(=O)(=O)NC(=O)N(C)c1nc(C)nc(OC)n1 | 0.998
CNC(=O)Oc1cccc2c1OC(C)(C)C2 | 0.992
CSC1=N[C@@](C)(c2ccccc2)C(=O)N1Nc1ccccc1 | 0.997

SMILES | growth AUC
O=S(=O)(c1ccc(O)cc1)c1ccc(O)cc1 | 1
Oc1ccc(Cl)cc1 | 0.972
CNc1nc(C)c(C)c(OC(=O)N(C)C)n1 | 0.951
O=C1C(Cl)=C(Cl)C(=O)c2ccccc21 | 1.13
c1cc2ccc3cccc4ccc(c1)c2c34 | 0.977
C=CCN=C=S | 0.986
CC(C)=CC1C(C(=O)OCN2C(=O)C3=C(CCCC3)C2=O)C1(C)C (stereo not drawn) | 0.988
C=CCC1=C(C)C(OC(=O)C2C(C=C(C)C)C2(C)C)CC1=O (mixture of isomers) | 0.924
CCN(CC)C(=O)SCc1ccc(Cl)cc1 | 0.983
CCS(=O)(=O)CCSP(=O)(OC)OC | 1.06
CC1(C)[C@H](C(=O)O[C@H](C#N)c2cccc(Oc3ccccc3)c2)[C@@H]1C=C(Br)Br | 0.933
CCCCc1c(C)nc(NCC)nc1OS(=O)(=O)N(C)C | 1.03
Nc1ccc(Cl)cc1Cl | 1.02
COC(=O)C(C)(Cl)Cl | 1.12
CCOP(=O)(OCC)O/C(=C\Cl)c1ccc(Cl)cc1Cl | 1.06
COc1nc(NC(C)C)nc(NC(C)C)n1 | 0.963
CNC(=O)ON=C(C)C(C)SC (stereo not drawn) | 0.949
ClC1=C(Cl)C2(Cl)C(CBr)CC1(Cl)C2(Cl)Cl (stereo not drawn) | 0.993
CC(C)=CC1C(C(=O)OCc2coc(Cc3ccccc3)c2)C1(C)C (stereo not drawn) | 0.921

What follows are compounds tested on Streptococcus salivarius in the same assay as above. Details: 20 µM; 24 h.
How it was run: as §1

SMILES | growth AUC
CC(C1CC1)C(O)(Cn1cncn1)c1ccc(Cl)cc1 (mixture of isomers) | 0.973
O=C(NC(=O)c1c(F)cccc1F)Nc1cc(Cl)c(OC(F)(F)C(F)C(F)(F)F)cc1Cl (stereo not drawn) | 0.958
O=C(O)COc1ccccc1 | 0.994
CN(C)C(=O)C(c1ccccc1)c1ccccc1 | 0.995
Fc1ccc(Oc2ccnc3cc(Cl)cc(Cl)c23)cc1 | 0.956
Oc1ccc(Cl)cc1Cc1cc(Cl)ccc1O | 0.445 (active)
C[n+]1ccc(-c2cc[n+](C)cc2)cc1.O.[Cl-].[Cl-] | 0.982
CCNc1nc(Cl)nc(NCC)n1 | 1.03
CCOP(=S)(NC(C)CC)Oc1cc(C)ccc1[N+](=O)[O-] (stereo not drawn) | 0.976
Cc1cc(Cl)ccc1N=CN(C)C | 0.998
COP(N)(=S)Oc1ccccc1C(=O)OC(C)C (stereo not drawn) | 0.991
CCOP(=S)(OCC)SCn1c(=O)oc2cc(Cl)ccc21 | 0.98
Nc1c(Cl)c(Cl)c(Cl)c(Cl)c1Cl | 0.983
ClC1C(Cl)C(Cl)C(Cl)C(Cl)C1Cl (mixture of isomers) | 0.974
Clc1ccc(Cl)cc1 | 1.02
Oc1c(Br)cc(Br)cc1Br | 0.959
CCOP(=S)(OCC)SCCS(=O)CC (stereo not drawn) | 0.973
COC(=O)c1ccccc1S(=O)(=O)NC(=O)N(C)c1nc(C)nc(OC)n1 | 1.01
CNC(=O)Oc1cccc2c1OC(C)(C)C2 | 1.03
CSC1=N[C@@](C)(c2ccccc2)C(=O)N1Nc1ccccc1 | 1.01

SMILES | growth AUC
O=S(=O)(c1ccc(O)cc1)c1ccc(O)cc1 | 1.04
Oc1ccc(Cl)cc1 | 0.984
CNc1nc(C)c(C)c(OC(=O)N(C)C)n1 | 1.03
O=C1C(Cl)=C(Cl)C(=O)c2ccccc21 | 0.955
c1cc2ccc3cccc4ccc(c1)c2c34 | 0.927
C=CCN=C=S | 0.994
CC(C)=CC1C(C(=O)OCN2C(=O)C3=C(CCCC3)C2=O)C1(C)C (stereo not drawn) | 1.01
C=CCC1=C(C)C(OC(=O)C2C(C=C(C)C)C2(C)C)CC1=O (mixture of isomers) | 0.953
CCN(CC)C(=O)SCc1ccc(Cl)cc1 | 0.986
CCS(=O)(=O)CCSP(=O)(OC)OC | 0.957
CC1(C)[C@H](C(=O)O[C@H](C#N)c2cccc(Oc3ccccc3)c2)[C@@H]1C=C(Br)Br | 0.914
CCCCc1c(C)nc(NCC)nc1OS(=O)(=O)N(C)C | 1.02
Nc1ccc(Cl)cc1Cl | 1.03
COC(=O)C(C)(Cl)Cl | 0.979
CCOP(=O)(OCC)O/C(=C\Cl)c1ccc(Cl)cc1Cl | 0.982
COc1nc(NC(C)C)nc(NC(C)C)n1 | 1.05
CNC(=O)ON=C(C)C(C)SC (stereo not drawn) | 0.924
ClC1=C(Cl)C2(Cl)C(CBr)CC1(Cl)C2(Cl)Cl (stereo not drawn) | 1.03
CC(C)=CC1C(C(=O)OCc2coc(Cc3ccccc3)c2)C1(C)C (stereo not drawn) | 0.99

From the supplement of paper PMC12669032
